These results are taken from PubChem BioAssay (EPA / NIEHS).

By AC50 is commonly meant the concentration giving half of the maximal activity seen.

Read-out in test [1]: UDP glucuronosyltransferase (UGT1A6), UGT1A6 (gene 54578)
Briefly: LTEA_HepaRG_UGT1A6: Life Technologies and Expression Analysis (LTEA) Assay for UDP glucuronosyltransferase (UGT1A6) using HepaRG (AID 2283539; active = hit-call score of the fitted dose curve at least 0.9, where 1 is the maximum; inactive = score below 0.9). The following applies: mRNA level, 48 h; actives raise or lower the signal. The gist of the method:
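Measures mRNA change in HepaRG hepatic cells exposed 48 h to chemicals (eight-point, maximum 100 uM, 0.5% DMSO vehicle) in serum-free induction medium. Expression normalized to endogenous controls; DMSO served as negative control and baseline.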

Read-out in test [2]: X-box binding protein 1 (XBP1), XBP1 (gene 7494)
The experiment in a line: LTEA_HepaRG_XBP1: Life Technologies and Expression Analysis (LTEA) Assay for X-box binding protein 1 (XBP1) using HepaRG (AID 2283540; active = hit-call score of the fitted dose curve at least 0.9, where 1 is the maximum; inactive = score below 0.9). The settings on record: mRNA level, 48 h; actives raise or lower the signal. The gist of the method: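 Eight concentrations (half-log, highest 100 uM, 0.5% DMSO) tested in duplicate on HepaRG cells over 48 h in serum-free induction medium; qRT-PCR of XBP1 normalised to ACTB, GAPDH, POLR2A.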

Test [3] in a line: LTEA_HepaRG_LDH_cytotoxicity: Cytotoxicity Assessment in the Life Technologies and Expression Analysis (LTEA) Assay (AID 2283563). The essentials: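 Spent-medium LDH after 48 h chemical exposure of HepaRG cells in serum-free induction medium; eight concentrations, half-log dilutions from 100 uM, duplicate wells, fitted upward relative to 0.5% DMSO.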
A short description of test [4]: ATG_XTT_Cytotoxicity: Cytotoxicity Assessment in the Attagene TRANS-FACTORIAL HepG2 Assay (AID 2283584). The gist of the method:
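24 h chemical exposure of reporter-transfected HepG2; XTT signal loss vs DMSO indicates cytotoxicity.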

A short description of test [5]: TOX21_p53_BLA_p2_viability: Viability Assessment in the Tox21 HCT-116 p53 Agonism Beta-lactamase Assay, Phase 2 (AID 2283591).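 Also: compound exposure lasted 16 h at 37 °C; actives lower the ATP signal meaning cytotoxicity.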 The essentials:
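HCT116 p53-bla cells, 4000/well, dosed after 5 h plating (217-fold dilution of DMSO stocks) and incubated 16 h at 37C. Viability taken as cellular ATP by CellTiter-Glo luminescence after 30 min RT; signal loss marks cytotoxicity.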

Test [6] concerns the target Cellular tumor antigen p53 (Homo sapiens) (UniProt P04637). The experiment in a line: TOX21_p53_BLA_p2_ratio: Tox21 HCT-116 p53 Agonism Beta-lactamase Assay, Ratio, Phase 2 (AID 2283592). The gist of the method: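 Human colon HCT116 cells with an inducible p53 beta-lactamase reporter are exposed to test chemicals for 16 h at 37C. Reporter induction is read as the 460/530 nm emission ratio after CCF4-AM loading, normalized to DMSO.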

Test [7] is described as follows: TOX21_p53_BLA_p3_viability: Viability Assessment in the Tox21 HCT-116 p53 Agonism Beta-lactamase Assay, Phase 3 (AID 2283593).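 Also: cells exposed to compound for 16 h before reading.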 The essentials: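 HCT116 cells, 4000/well, dosed 5 h after plating by pin transfer (217-fold dilution from DMSO stock) and incubated 16 h at 37C, 5% CO2. Viability read as ATP luminescence with CellTiter-Glo after 30 min at room temperature.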

The target in test [8] is Cellular tumor antigen p53 (Homo sapiens) (UniProt P04637). Briefly: TOX21_p53_BLA_p3_ratio: Tox21 HCT-116 p53 Agonism Beta-lactamase Assay, Ratio, Phase 3 (AID 2283596). The gist of the method:
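HCT116 p53-bla cells (4000/well) given compound in DMSO (217-fold dilution) after 5 h, incubated 16 h at 37C. CCF4-AM substrate 2 h at room temperature; 460/530 nm emission ratio, gain fitted against DMSO.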

Test [9] has the same target. The experiment in a line: TOX21_p53_BLA_p5_ratio: Tox21 HCT-116 p53 Agonism Beta-lactamase Assay, Ratio, Phase 5 (AID 2283599). The gist of the method:
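HCT-116 p53-bla cells (4000/well) plated 5 h, dosed with compound (217-fold DMSO dilution) for 16 h at 37 C; CCF4-AM substrate 2 h at room temperature. Activity is the 460/530 nm emission ratio (405 nm excitation), fitted in gain-of-signal direction versus DMSO.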

The nature of test [10]: TOX21_p53_BLA_p5_viability: Viability Assessment in the Tox21 HCT-116 p53 Agonism Beta-lactamase Assay, Phase 5 (AID 2283600). The gist of the method:
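Seeded cells (4000/well) settle 5 h before compound addition. Plates then incubate 16 h at 37C, receive FRET substrate for 2 h, and finally CellTiter-Glo, with luminescence measured after a 30 min room-temperature incubation.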

In test [11] the target is Cellular tumor antigen p53 (Homo sapiens) (UniProt P04637). Briefly: TOX21_p53_BLA_p4_ratio: Tox21 HCT-116 p53 Agonism Beta-lactamase Assay, Ratio, Phase 4 (AID 2283601). The essentials: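 HCT-116 p53 beta-lactamase reporter cells (4000/well) preincubated 5 h, then compound (217-fold dilution of DMSO stock) for 16 h at 37C. CCF4-AM substrate added 2 h at room temperature; 460/530 nm emission ratio fitted upward versus DMSO.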
Cellular tumor antigen p53 (Homo sapiens), sequence (P04637 whole entry, looked up): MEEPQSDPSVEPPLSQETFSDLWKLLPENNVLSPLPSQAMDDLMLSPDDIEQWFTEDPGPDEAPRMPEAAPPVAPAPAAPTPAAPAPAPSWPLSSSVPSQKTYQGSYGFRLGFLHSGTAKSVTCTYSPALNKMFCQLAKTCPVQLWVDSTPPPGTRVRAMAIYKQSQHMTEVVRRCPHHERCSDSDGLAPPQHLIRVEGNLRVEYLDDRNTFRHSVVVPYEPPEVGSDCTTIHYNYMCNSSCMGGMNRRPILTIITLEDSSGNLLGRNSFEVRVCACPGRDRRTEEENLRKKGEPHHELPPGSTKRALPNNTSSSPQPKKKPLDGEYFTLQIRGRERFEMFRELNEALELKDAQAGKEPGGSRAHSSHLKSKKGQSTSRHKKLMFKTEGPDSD

Test [12] in a line: Tanguay_ZF_120hpf_MORT_legacy: (Legacy) Oregon State University Tanguay Lab 120 Hour Post-fertilization zebrafish Assay for Mortality (AID 2283633).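 As to AC50: fitted as increase in binary mortality versus DMSO negative control.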 The gist of the method:
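Single dechorionated Tropical 5D embryos were held with test chemical (0.64% DMSO final) from 6 to 120 hpf at 28C under foil. Deaths at 24 or 120 hpf were recorded as binary calls, analysed for increase over DMSO controls.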

A short description of test [13]: Tanguay_ZF_120hpf_YSE_legacy: (Legacy) Oregon State University Tanguay Lab 120 Hour Post-fertilization zebrafish Assay for Yolk Sac Edema (AID 2283634). The essentials: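 Single dechorionated embryos were held in sealed plates at 28C with test chemical (0.64% DMSO final) from 6 hpf until 120 hpf. Edema of the yolk sac was then recorded as a binary endpoint; non-mortality endpoints were skipped for dead embryos.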

Test [14] in a line: Tanguay_ZF_120hpf_AXIS_legacy: (Legacy) Oregon State University Tanguay Lab 120 Hour Post-fertilization zebrafish Assay for Body Axis Malformation (AID 2283635). The essentials: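 Each dechorionated embryo was exposed alone from 6 hpf, with DMSO at 0.64% (vol/vol) and trimethyltin chloride 5 uM as positive control. Axis malformation was recorded at 120 hpf unless the embryo had died.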

Test [15] can be described thus: Tanguay_ZF_120hpf_JAW_legacy: (Legacy) Oregon State University Tanguay Lab 120 Hour Post-fertilization zebrafish Assay for Jaw Malformation (AID 2283638). The gist of the method: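 Wild-type 5D embryos, chorion removed at 4 hpf, dosed singly from 6 hpf; 28C static, sealed, foil-covered, to 120 hpf. Endpoint: jaw defect yes/no (brightfield); mortality excludes scoring.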

Test [16] can be described thus: Tanguay_ZF_120hpf_OTIC_legacy: (Legacy) Oregon State University Tanguay Lab 120 Hour Post-fertilization zebrafish Assay for Otic Vesicle Malformation (AID 2283639). The gist of the method:
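Tropical 5D wild-type zebrafish embryos were exposed statically in sealed, foil-covered plates at 28C until 120 hpf, with 0.64% (vol/vol) DMSO final. Otic vesicle malformation was scored present/absent by brightfield microscopy, with DMSO as baseline.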

Test [17] in a line: Tanguay_ZF_120hpf_PE_legacy: (Legacy) Oregon State University Tanguay Lab 120 Hour Post-fertilization zebrafish Assay for Pericardial Edema (AID 2283640). The gist of the method: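 Zebrafish larvae are exposed from early development to 120 hpf at 28C, with 0.64% DMSO final. Each surviving larva receives a yes/no pericardial edema call by brightfield imaging, analysed relative to the DMSO baseline.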

Test [18] can be described thus: TOX21_p53_BLA_p4_viability: Viability Assessment in the Tox21 HCT-116 p53 Agonism Beta-lactamase Assay, Phase 4 (AID 2283597).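 Also: hits lower the luminescence signal meaning cytotoxicity.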 The gist of the method: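 Luminescent ATP readout (CellTiter-Glo, 30 min, room temperature) in the same wells as the p53 bla ratio. HCT116 cells were treated for 16 h at 37C with DMSO-dissolved compounds.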
A short description of test [19]: Tanguay_ZF_120hpf_EYE_legacy: (Legacy) Oregon State University Tanguay Lab 120 Hour Post-fertilization zebrafish Assay for Eye Malformation (AID 2283636).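 Also: binary presence or absence of eye malformation scored by brightfield in 120 hpf larvae.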 The gist of the method: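 Dechorionated Tropical 5D zebrafish embryos, one per well from 6 hpf, static exposure to 120 hpf at 28C, 0.64% DMSO. Eye malformation scored present/absent by brightfield; dead embryos not scored.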

Test [20] is described as follows: Tanguay_ZF_120hpf_SNOU_legacy: (Legacy) Oregon State University Tanguay Lab 120 Hour Post-fertilization zebrafish Assay for Snout Malformation (AID 2283637). The essentials:
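Dechorionated tropical 5D wild-type zebrafish embryos exposed statically from 6 to 120 hpf at 28C, one per well, in 0.64% DMSO. Snout malformation scored as present/absent by brightfield at 120 hpf; dead embryos not scored.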

Each structure is given as a SMILES string. Results filed as inconclusive are left out. Where a structure was tested more than once in an assay, its records may differ in their call. Activity calls are given as the source filed them. The calls were made as follows, unless noted: active = hit-call score of the fitted dose curve at least 0.9, where 1 is the maximum; inconclusive = response in the unintended direction; inactive = score below 0.9.

As for `C1CCC(SSC2CCCCC2)CC1`, the compound was classed as inactive in test [1], in test [2], in test [3], in [4], in [5] and in test [6]. Further, the call in test [7], in test [8], in test [9], in test [10], in test [11] and in test [12] was inactive. For the same compound, the compound was classed as inactive in test [13], in [14], in test [15], in test [16] and in test [17].

Regarding `O=C(O)Cc1ccccc1Nc1c(Cl)cccc1Cl`, the call in [1], in test [2], in [3], in test [4], in [5] and in test [6] was inactive. Moreover, the compound was called inactive in test [7], in [8], in test [9], in [11], in test [13] and in [14]. The outcome in test [19], in [15], in [16] and in [17] was inactive. The AC50 in test [6] is 68.9 µM (active); in test [8] it was 86 µM (active); in test [18], 46.1 µM (active); in test [9] it was 86.4 µM (active); in test [11], 71.7 µM (active); in [12] it was 30.6 µM (active).

Consider `C[C@]12C=CC(=O)C=C1CC[C@@H]1[C@@H]2C(=O)C[C@@]2(C)[C@H]1CC[C@]2(O)C(=O)CO`, for which the compound was classed as inactive in [1], in test [2], in [3], in [4], in test [5] and in test [6]. Besides, the outcome in test [7], in test [18], in [9], in test [10], in [12] and in test [13] was inactive. For the same compound, the compound was classed as inactive in [19], in [20], in test [15] and in test [16].

On to `Nc1ccc(S(=O)(=O)c2ccc(N)cc2)cc1`, for which the compound was called inactive in [1], in [2], in [3], in test [4], in test [5] and in test [6]. Further, the compound was called inactive in test [7], in [8], in test [18], in [9], in test [10] and in [11]. In addition, the call in test [12], in [14], in test [19], in [20], in test [15] and in [16] was inactive.

On to `Cc1ccc(C)c(C)c1`, for which the call in test [1], in test [2], in test [3], in test [4], in test [5] and in [6] was inactive. Also, the outcome in test [7], in test [8], in [9], in [10], in test [11] and in [12] was inactive. Besides, the outcome in test [13], in test [14], in [19], in test [15], in [16] and in [17] was inactive.

Consider `CC=Cc1ccc(O)c(OC)c1`, for which the outcome in test [1], in [2], in [3], in test [4], in test [5] and in test [6] was inactive. In addition, the outcome in [8], in test [18], in test [9], in test [10], in test [11] and in test [12] was inactive. Moreover, the outcome in test [13], in [14], in test [19], in test [15], in test [16] and in test [17] was inactive.

As to `Cc1nc(-c2ccc3c(c2)CCN(CCC2CCC(NC(=O)/C=C/c4ccc(F)cc4)CC2)CC3)no1` (stereo not drawn), the call in [1], in test [2], in test [3], in test [4], in [5] and in test [6] was inactive. Moreover, the result in [8], in test [18], in test [10], in test [11], in test [12] and in [13] was inactive. Besides, the outcome in [14], in test [19], in test [20], in [15], in test [16] and in [17] was inactive. For the same compound, the AC50 in test [9] was 37.9 µM (active).
